Drawing on PubChem BioAssay AID540332 (The Scripps Research Institute Molecular Screening Center, 2011), this text covers inhibition for one compound.

This assay concerns Phorbol Ester. The assay is described as follows: selectivity profile across receptors and CYP450s – biochemical, Ricerca HitProfilingScreen, CYP450, set 2, selectivity assay for S1P4 agonist project, profiling panel (AID 540332). The following applies: at 30 µM; hits give high values.

Values without a mark were called inactive. How the calls were made is not given here.

In general, inhibition refers to the drop in the measured response relative to a control, in per cent.

For `COCCN=C1S/C(=C\c2cc(C)n(-c3ccc(F)cc3F)c2C)C(=O)N1C`, the inhibition was 2%.
